Measured values as given in PubChem BioAssay.
Inconclusive results are not listed. The source made the active and inactive calls.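 Rule for the calls, unless noted: active = viability at or under a set limit in both replicates, limit being median viability minus 3 SD (cut at about 48% in these data, passing the limit was not always enough); inconclusive = at or under the limit in just one replicate; inactive = at or above the limit in both replicates.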

Columns and labels:
[1] = reducers of endogenous Her2 protein level, primary screen, SKBR3 breast tumor cells, AlphaScreen, ATP viability (AID 461;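 active = Her2 level under about 52% in both replicate screens, with viability over 70% of control, limit read from the data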;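 for Her2 level: lower value means less Her2 protein in the cells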;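 for viability: percent of carrier control wells set as 100% viability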); conditions: 18-24 h, measured here: SKBR3 viability, ATP luminescence, at 10 µM
[2] = molecular target: Receptor tyrosine-protein kinase erbB-2 (Homo sapiens) (UniProt P04626); assay: as above; conditions: 18-24 h, at 10 µM, stronger effect = lower value
Chain of Receptor tyrosine-protein kinase erbB-2 (Homo sapiens) (P04626 whole entry, looked up): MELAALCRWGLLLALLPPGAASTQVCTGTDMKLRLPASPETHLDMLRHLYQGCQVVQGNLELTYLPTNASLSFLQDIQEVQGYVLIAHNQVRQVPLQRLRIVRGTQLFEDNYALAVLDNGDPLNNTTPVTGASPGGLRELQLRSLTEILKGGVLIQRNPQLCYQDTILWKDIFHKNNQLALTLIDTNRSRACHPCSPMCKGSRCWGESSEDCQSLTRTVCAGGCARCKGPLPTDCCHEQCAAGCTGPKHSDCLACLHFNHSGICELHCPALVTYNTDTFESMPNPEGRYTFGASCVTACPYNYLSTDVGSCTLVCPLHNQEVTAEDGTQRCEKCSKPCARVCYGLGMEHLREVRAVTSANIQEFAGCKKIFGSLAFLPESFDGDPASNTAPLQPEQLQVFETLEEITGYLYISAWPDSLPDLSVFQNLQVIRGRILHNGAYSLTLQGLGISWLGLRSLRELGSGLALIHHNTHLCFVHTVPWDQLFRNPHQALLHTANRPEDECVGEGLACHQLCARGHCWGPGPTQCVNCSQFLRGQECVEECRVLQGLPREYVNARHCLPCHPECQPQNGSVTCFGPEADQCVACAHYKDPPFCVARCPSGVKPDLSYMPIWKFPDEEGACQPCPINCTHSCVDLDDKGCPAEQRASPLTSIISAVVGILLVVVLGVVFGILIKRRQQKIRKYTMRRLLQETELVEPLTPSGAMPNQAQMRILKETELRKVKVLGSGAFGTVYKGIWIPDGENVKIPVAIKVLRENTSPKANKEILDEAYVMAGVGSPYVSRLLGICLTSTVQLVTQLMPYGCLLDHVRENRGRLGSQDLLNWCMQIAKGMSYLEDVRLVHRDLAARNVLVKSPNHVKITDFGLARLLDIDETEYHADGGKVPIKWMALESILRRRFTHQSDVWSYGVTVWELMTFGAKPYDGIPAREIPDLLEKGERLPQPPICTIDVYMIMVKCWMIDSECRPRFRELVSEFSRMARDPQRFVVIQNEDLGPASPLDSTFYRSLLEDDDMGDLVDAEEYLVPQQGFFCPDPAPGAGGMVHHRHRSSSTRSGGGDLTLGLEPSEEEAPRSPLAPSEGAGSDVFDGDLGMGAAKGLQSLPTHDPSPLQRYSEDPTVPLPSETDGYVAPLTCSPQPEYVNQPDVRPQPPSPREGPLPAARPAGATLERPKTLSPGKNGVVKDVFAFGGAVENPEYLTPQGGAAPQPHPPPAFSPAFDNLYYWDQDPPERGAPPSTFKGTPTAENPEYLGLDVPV

[3] = SK-BR-3 cell growth inhibitors, pilot screen, 24 h, human (AID 572;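 active = viability at or below 10% of carrier control in both of two separate runs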;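 note: compound exposure lasted between 18 and 24 h rather than exactly 24 h; 100% = carrier-treated control wells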); conditions: SK-BR-3 viability, CellTiter-Glo luminescence, at 10 µM, stronger effect = lower value
[4] = HUVEC growth inhibition – cell-based, human, primary screen (AID 575;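 active = viability at or below 30% in both replicate assays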;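 note: 100% = median of untreated cell wells with 0.1% DMSO on each plate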); conditions: HUVEC proliferation, CellTiter-Glo luminescence, 72 h; at 10 µM; stronger effect = lower value
[5] = growth inhibitors of H69AR lung tumor, primary screen, human, duplicate replicates (AID 580); conditions: H69AR lung tumor cells viability, ATP luminescence, 72 h; at 10 µM; stronger effect = lower value;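 note: 100% = mean luminescence of untreated wells and 0% = no signal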
[6] = reversal of MRP1-mediated doxorubicin resistance, pilot screen, H69AR cells, doxorubicin co-treatment (AID 601;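 active = viability loss from added drug above about 55%, and viability with drug at most 40%, in both replicates, limit read from the data, passing the limit was not always enough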); conditions: CellTiter-Glo, 72 h, at 10 µM; for differential viability (reversal): stronger effect = higher value
[7] = 384-well plate pilot, post-Golgi transport modulator project, inhibition of yeast transport mutant growth (AID 636; in the data active = inhibition above about 31%); conditions: absorbance 615 nm, about 18 h, stronger effect = higher value
[8] = growth suppression of yeast trafficking mutant, preliminary HTS, modulators of trafficking downstream of Golgi apparatus project, 1536-format plate, OD 615 nm (AID 637; in the data active = inhibition above about 30%); conditions: yeast transport mutant growth, absorbance 615 nm, 18 h; stronger effect = higher value
[9] = OD615 S. cerevisiae growth inhibition, permissive medium, pilot counter-assay, permissive growth control for S. cerevisiae lifespan shortening project (AID 705;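 active = growth inhibition above 25% in both replicates, a cutoff set 3 SD above the mean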); conditions: OD615, 24 h, at 10 µM, stronger effect = higher value
[10] = Restrictive medium S. cerevisiae growth inhibition, OD615, pilot screen of yeast lifespan reduction project, restrictive growth control (AID 706;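 active = growth inhibition above a set limit, 3 SD over mean compound inhibition, in both replicates, cut at about 43% in these data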;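 note: modified DeaD lifespan yeast strain shifted to restrictive glucose medium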); conditions: OD615, 48 h, at 10 µM, stronger effect = higher value
[11] = viability gain of MRP-1-high H69AR cells under doxorubicin, pilot screen, MRP-1 activator project, CellTiter-Glo, duplicate (AID 807;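 active = viability increase at or above a cutoff of the median across tested compounds plus 3 SD, cut at about 8.5% in these data, passing the limit was not always enough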;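 note: compound pretreatment 18-22 h then 72 h combined with doxorubicin; 0% = doxorubicin alone and 100% = vehicle without doxorubicin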); conditions: H69AR viability with doxorubicin, CellTiter-Glo luminescence; at 10 µM; stronger effect = higher value
[12] = growth suppression of PTEN-deleted HCT116, pilot screen, cell-based, HCT116 clonal line, CellTiter-Glo (AID 824;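 active = viability at or below 27.92% in each of two runs, the all-compound median minus 4 SD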;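 note: 0% = 20 µM Hyamine control and 100% = vehicle cell control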); conditions: 60 h, at 10 µM, stronger effect = lower value
[13] = inhibitors of the yeast RAM network, pilot screen, dse1pr::URA3 reporter, 5-FOA selection (AID 869;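 active = inhibition over a set limit, the all-compound mean plus 3 SD, in both replicate runs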;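 note: 0% = DMSO wells with no growth and 100% = 10 µM 1-NA-PP1 with full growth; RAM network block rescues cells from 5-FOA so hits raise OD615 growth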); conditions: S. cerevisiae dse1pr::URA3 5-FOA growth, OD615, 2 d; at 10 µM; stronger effect = higher value; strain carries analog-sensitive mutant Cbk1 kinase
[14] = RAM signaling pathway blockade in yeast – S. cerevisiae, Pdr1DBD-CYC8 efflux-inhibited sensitized strain, primary screen (AID 1298;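 active = RAM network inhibition above 8.4% in each of two replicates, 3 SD over the compound average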;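 note: 0% = DMSO untreated cells without growth and 100% = 10 µM 1-NA-PP1 full growth; higher means more yeast growth rescued from 5-FOA killing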); conditions: S. cerevisiae cbk1-as DSE1-URA3 strain, 5-FOA growth OD615, 2 d; at 50 µM; stronger effect = higher value
[15] = growth suppression of beta-catenin knockout HCT116, pilot screen, human colon tumor cells (AID 823;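 active = cell viability at or below a set limit in both duplicate runs, the limit being the all-compound median minus 4 SD, cut at about 23% in these data, passing the limit was not always enough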;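 note: 0% = wells killed by 20 µM Hyamine and 100% = untreated DMSO cell wells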); conditions: CellTiter-Glo, 60 h, at 10 µM, stronger effect = lower value
[16] = H69AR cells + 2 uM doxorubicin, measured here: viability with 2 uM doxorubicin, stronger effect = lower value
[17] = H69AR cells, compound alone cytotoxicity

CCOC(=O)c1cc2c(=O)n3ccccc3nc2n(CCCOC)c1=NC(C)=O
94.2%: viability [6, 17]
90%: viability [1]
inactive: Her2 level [2] 94.5% | viability [3] 90% | viability [4] 109% | viability [5] 94.2% | differential viability (reversal) ([6]; H69AR cells + 2 uM doxorubicin) 26.5% | inhibition [7] -5.48% | inhibition [8] -0.48% | growth inhibition [9] -6.91% | growth inhibition [10] -0.22% | viability increase [11] -4.92% | viability [12] 100% | inhibition [13] 1.38% | RAM network inhibition [14] 6.83%
67.7%: viability [6, 16]

CCOCCCNC(=O)C(c1ccc(C)cc1)N(Cc1ccc2c(c1)OCO2)C(=O)c1cnccn1 (centres undefined)
98.7%: viability [6, 17]
98%: viability [1]
inactive: Her2 level [2] 102% | viability [3] 98% | viability [4] 103% | viability [5] 98.7% | differential viability (reversal) ([6]; H69AR cells + 2 uM doxorubicin) -0.27% | inhibition [7] -5.34% | inhibition [8] 2.38% | growth inhibition [9] -5.46% | growth inhibition [10] 3.09% | viability increase [11] -2.67% | viability [15] 93.8% | inhibition [13] 1.83% | RAM network inhibition [14] 5.34%
98.9%: viability [6, 16]

CCC(C)(NC(=O)CNC(C)=O)C(=O)NC1CCCCC1 (centres undefined)
97.1%: viability [6, 16]
130%: viability [1]
inactive: Her2 level [2] 108% | viability [3] 130% | viability [4] 105% | viability [5] 94% | differential viability (reversal) ([6]; H69AR cells + 2 uM doxorubicin) -3.05% | inhibition [7] -5.48% | inhibition [8] -9.52% | growth inhibition [9] -15.5% | growth inhibition [10] -3.8% | viability increase [11] -1.92% | viability [12] 97.7% | inhibition [13] 2.88% | RAM network inhibition [14] -0.83%
94%: viability [6, 17]

O=C(NC1(C(=O)NC2CCCCC2)CCCCC1)c1ccc2c(c1)OCO2
inactive: Her2 level [2] 92.5% | viability [3] 96.5% | viability [4] 105% | viability [5] 104% | differential viability (reversal) ([6]; H69AR cells + 2 uM doxorubicin) 4.42% | inhibition [7] -4.66% | inhibition [8] -1.27% | growth inhibition [9] -0.75% | growth inhibition [10] 10.5% | viability increase [11] 0.41% | viability [12] 87% | inhibition [13] 1% | RAM network inhibition [14] 5.37%
99.2%: viability [6, 16]
104%: viability [6, 17]
96.5%: viability [1]

CN1C(=O)C(O)(CC(=O)c2ccc(F)cc2)c2cc(Br)ccc21 (centres undefined)
inactive: Her2 level [2] 86.5% | viability [3] 85.5% | viability [4] 76.8% | differential viability (reversal) ([6]; H69AR cells + 2 uM doxorubicin) -30.8% | inhibition [7] -5.2% | inhibition [8] 2% | growth inhibition [9] -8.62% | growth inhibition [10] -8.46% | viability increase [11] -6.12% | inhibition [13] 1.45% | RAM network inhibition [14] -0.67%
active: viability [5] 20.1% | viability [12] 15.8%
20.1%: viability [6, 17]
50.9%: viability [6, 16]
85.5%: viability [1]

COc1ccc(N(C)C(=O)CCS(=O)(=O)c2cccc3nonc23)cc1
inactive: Her2 level [2] 85% | viability [3] 96.5% | viability [4] 94.9% | viability [5] 104% | differential viability (reversal) ([6]; H69AR cells + 2 uM doxorubicin) 14.5% | inhibition [7] -9.86% | inhibition [8] -0.95% | growth inhibition [9] -9.93% | growth inhibition [10] -8.78% | viability increase [11] -3.05% | viability [12] 89.6% | inhibition [13] 1.3% | RAM network inhibition [14] 4.67%
104%: viability [6, 17]
96.5%: viability [1]
89.6%: viability [6, 16]

Cc1ccc(-n2c3c(cc(C(=O)O)c2=O)C(=O)CC(C)(C)C3)cc1
inactive: Her2 level [2] 82.5% | viability [3] 98% | viability [4] 111% | viability [5] 87.8% | differential viability (reversal) ([6]; H69AR cells + 2 uM doxorubicin) -3.07% | inhibition [7] -1.84% | inhibition [8] 0% | growth inhibition [9] -16.4% | growth inhibition [10] -5.83% | viability increase [11] -3.48% | viability [12] 100% | inhibition [13] 0.675% | RAM network inhibition [14] 4.71%
90.9%: viability [6, 16]
98%: viability [1]
87.8%: viability [6, 17]

Cc1ccc(S(=O)(=O)N2CCOCC2)cc1C(=O)Nc1nc(-c2cccnc2)cs1
106%: viability [1]
103%: viability [6, 17]
inactive: Her2 level [2] 91% | viability [3] 106% | viability [4] 88.8% | viability [5] 103% | differential viability (reversal) ([6]; H69AR cells + 2 uM doxorubicin) 9% | inhibition [7] 0% | inhibition [8] -3.33% | growth inhibition [9] -14.2% | growth inhibition [10] -6.87% | viability increase [11] -1.69% | viability [15] 96.8% | inhibition [13] 1.93% | RAM network inhibition [14] 3.11%
94.3%: viability [6, 16]

CC(O)CN1C(=O)C(CC(=O)Nc2ccc(Cl)cc2)SC1=Nc1ccccc1 (centres undefined)
76.6%: viability [6, 16]
97%: viability [1]
inactive: Her2 level [2] 101% | viability [3] 97% | viability [4] 57% | viability [5] 66.4% | differential viability (reversal) ([6]; H69AR cells + 2 uM doxorubicin) -10.2% | inhibition [7] -6.99% | inhibition [8] -7.94% | growth inhibition [9] -9.07% | growth inhibition [10] -7.22% | viability increase [11] -3.6% | viability [12] 59.2% | inhibition [13] 2.45% | RAM network inhibition [14] 6.03%
66.4%: viability [6, 17]
